{"source": "the supplement of paper PMC12350171", "note": "Counter-ions that a name gives are not always drawn.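 Note: active when median AUC fell below 0.1.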"}
{"tested_on": "P. vulgatus WT", "assay": "growth AUC normalised to DMSO control (median) (fraction of control); higher = less growth inhibition, active = hit call of the paper", "conditions": "20 µM;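 active = normalised median growth AUC below 0.1 of DMSO control; inactive = AUC 0.1 or higher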", "method_in_brief": "(§1)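 After two overnight anaerobic passages, strains were inoculated at OD578 0.01 into mGAM in 96-well plates containing approved-drug library compounds at 20 μM and 1% DMSO. Growth was followed by reading OD578 hourly for 24 h within an anaerobic incubator. Area under the curve, taken by the trapezoidal rule up to the start of stationary phase, was normalised to same-plate vehicle wells, and the median of three biological replicates is listed.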"}
{"smiles": "C[C@H](O)C(=O)Nc1c(I)c(C(=O)NC(CO)CO)c(I)c(C(=O)NC(CO)CO)c1I", "note": "[Iopamidol]", "growth AUC normalised to DMSO control": "1.08 (inactive)"}
{"smiles": "CCCOc1ccccc1-c1nc2[nH]nnc2c(=O)[nH]1", "note": "[Zaprinast]", "growth AUC normalised to DMSO control": "1.02 (inactive)"}
{"smiles": "CCCCc1oc2ccccc2c1C(=O)c1cc(I)c(OCCN(CC)CC)c(I)c1", "note": "[Amiodarone hydrochloride]", "growth AUC normalised to DMSO control": "1.06 (inactive)"}
{"smiles": "CC(C(=O)O)c1ccc(-c2ccccc2)c(F)c1", "note": "(stereo unspecified) [Flurbiprofen]", "growth AUC normalised to DMSO control": "0.991 (inactive)"}
{"smiles": "C[C@]12C=CC(=O)C=C1CC[C@@H]1[C@@H]2[C@@H](O)C[C@@]2(C)[C@H]1CC[C@]2(O)C(=O)CO", "note": "[Prednisolone]", "growth AUC normalised to DMSO control": "0.995 (inactive)"}
{"smiles": "CNCCc1ccccn1", "note": "[Betahistine mesylate]", "growth AUC normalised to DMSO control": "1 (inactive)"}
{"smiles": "C[C@]12C=CC(=O)C=C1CC[C@@H]1[C@@H]2C(=O)C[C@@]2(C)[C@H]1CC[C@]2(O)C(=O)CO", "note": "[Prednisone]", "growth AUC normalised to DMSO control": "1.02 (inactive)"}
{"smiles": "C[N+](C)(C)CCCCCC[N+](C)(C)C", "note": "[Hexamethonium dibromide dihydrate]", "growth AUC normalised to DMSO control": "1 (inactive)"}
{"smiles": "CCCCNC(=O)NS(=O)(=O)c1ccc(C)cc1", "note": "[Tolbutamide]", "growth AUC normalised to DMSO control": "1.04 (inactive)"}
{"smiles": "COc1cc2nc(N3CCN(C(=O)C4CCCO4)CC3)nc(N)c2cc1OC", "note": "(stereo unspecified) [Terazosin hydrochloride]", "growth AUC normalised to DMSO control": "1.04 (inactive)"}
{"smiles": "CC(=O)N1CCN(c2ccc(OCC3COC(Cn4ccnc4)(c4ccc(Cl)cc4Cl)O3)cc2)CC1", "note": "(stereo unspecified) [Ketoconazole]", "growth AUC normalised to DMSO control": "0.972 (inactive)"}
{"tested_on": "S. enterica typhimurium WT", "assay": "growth AUC normalised to DMSO control (median) (fraction of control); higher = less growth inhibition, active = hit call of the paper", "conditions": "20 µM", "method_in_brief": "as §1"}
{"smiles": "CCN[C@H]1CN(CCCOC)S(=O)(=O)c2sc(S(N)(=O)=O)cc21", "note": "[Brinzolamide]", "growth AUC normalised to DMSO control": "0.995 (inactive)"}
{"smiles": "CN1CCCN=C1/C=C/c1cccs1", "note": "[Pyrantel tartrate]", "growth AUC normalised to DMSO control": "1.01 (inactive)"}
{"smiles": "CN1CCc2cccc3c2[C@H]1Cc1ccc(O)c(O)c1-3", "note": "[R(-) Apomorphine hydrochloride hemihydrate]", "growth AUC normalised to DMSO control": "1.01 (inactive)"}
{"smiles": "CCCCCCCN(CC)CCCC(O)c1ccc(NS(C)(=O)=O)cc1", "note": "(stereo unspecified) [Ibutilide fumarate]", "growth AUC normalised to DMSO control": "0.996 (inactive)"}
{"smiles": "Clc1ccc2c(c1)C(N1CCNCC1)=Nc1ccccc1O2", "note": "[Amoxapine]", "growth AUC normalised to DMSO control": "1.01 (inactive)"}
{"smiles": "Cc1c(OCC(F)(F)F)ccnc1C[S+]([O-])c1nc2ccccc2[nH]1", "note": "(stereo unspecified) [Lansoprazole]", "growth AUC normalised to DMSO control": "1 (inactive)"}
{"smiles": "Nc1ccc(/N=N/c2ccccc2)c(N)n1", "note": "[Phenazopyridine hydrochloride]", "growth AUC normalised to DMSO control": "0.989 (inactive)"}
{"smiles": "C[C@]12CC[C@@H]3c4ccc(O)cc4C[C@@H](CCCCCCCCC[S+]([O-])CCCC(F)(F)C(F)(F)F)[C@H]3[C@@H]1CC[C@@H]2O", "note": "(stereo partly specified) [Fulvestrant]", "growth AUC normalised to DMSO control": "1.02 (inactive)"}
{"smiles": "OCCOCCN1CCN(C(c2ccccc2)c2ccc(Cl)cc2)CC1", "note": "(stereo unspecified) [Hydroxyzine dihydrochloride]", "growth AUC normalised to DMSO control": "1 (inactive)"}
{"smiles": "CNCCCC12CCC(c3ccccc31)c1ccccc12", "note": "[Maprotiline hydrochloride]", "growth AUC normalised to DMSO control": "0.997 (inactive)"}
{"smiles": "CC[C@H](C)C(=O)O[C@H]1C[C@H](O)C=C2C=C[C@H](C)[C@H](CC[C@@H](O)C[C@@H](O)CC(=O)O)[C@H]21", "note": "[Pravastatin]", "growth AUC normalised to DMSO control": "1.02 (inactive)"}
{"smiles": "S=c1[nH]cnc2nc[nH]c12", "note": "[Mercaptopurine]", "growth AUC normalised to DMSO control": "1 (inactive)"}
{"smiles": "CC/C(=C(\\c1ccccc1)c1ccc(OCCN(C)C)cc1)c1ccccc1", "note": "[Tamoxifen citrate]", "growth AUC normalised to DMSO control": "1 (inactive)"}
{"smiles": "CC(=O)OCC(=O)[C@@]1(O)CC[C@H]2[C@@H]3CCC4=CC(=O)CC[C@]4(C)[C@@]3(F)[C@@H](O)C[C@@]21C", "note": "[Fludrocortisone acetate]", "growth AUC normalised to DMSO control": "1.02 (inactive)"}
{"smiles": "CC[C@@H](CO)NCCN[C@@H](CC)CO", "note": "[Ethambutol dihydrochloride]", "growth AUC normalised to DMSO control": "1 (inactive)"}
{"smiles": "O=C(Nc1cccc2c(=O)cc(-c3nnn[nH]3)oc12)c1ccc(OCCCCc2ccccc2)cc1", "note": "[Pranlukast]", "growth AUC normalised to DMSO control": "1.01 (inactive)"}
{"smiles": "CC(=C(CCO)SSCC1CCCO1)N(C=O)Cc1cnc(C)nc1N", "note": "(stereo in doubt) [Fursultiamine hydrochloride]", "growth AUC normalised to DMSO control": "0.986 (inactive)"}
{"smiles": "Cc1ncc([N+](=O)[O-])n1CC(O)CCl", "note": "(stereo unspecified) [Ornidazole]", "growth AUC normalised to DMSO control": "0.99 (inactive)"}
{"smiles": "CCC(=O)O[C@]1(C(=O)SCF)[C@H](C)C[C@H]2[C@@H]3C[C@H](F)C4=CC(=O)C=C[C@]4(C)[C@@]3(F)[C@@H](O)C[C@@]21C", "note": "[Fluticasone propionate]", "growth AUC normalised to DMSO control": "0.993 (inactive)"}
{"smiles": "Cc1cccc(C)c1OCC(C)N", "note": "(stereo unspecified) [Mexiletine hydrochloride]", "growth AUC normalised to DMSO control": "1 (inactive)"}
{"smiles": "CCC(=O)OCC(=O)[C@@]1(OC(=O)CC)[C@H](C)C[C@H]2[C@H]3[C@H]([C@@H](O)C[C@@]21C)[C@@]1(C)C=CC(=O)C=C1C[C@H]3Cl", "note": "[Alclometasone dipropionate]", "growth AUC normalised to DMSO control": "1 (inactive)"}
{"smiles": "NC(=O)c1cccnc1", "note": "[Nicotinamide]", "growth AUC normalised to DMSO control": "0.996 (inactive)"}
{"smiles": "c1ccc(CC2=NCCN2)cc1", "note": "[Tolazoline hydrochloride]", "growth AUC normalised to DMSO control": "0.987 (inactive)"}
{"smiles": "COc1cccc2c1C(=O)c1c(O)c3c(c(O)c1C2=O)C[C@@](O)(C(=O)CO)C[C@@H]3O[C@H]1C[C@H](N)[C@H](O)[C@H](C)O1", "note": "[Doxorubicin hydrochloride]", "growth AUC normalised to DMSO control": "0.986 (inactive)"}
{"smiles": "CC(=O)NC[C@H]1CN(c2ccc(N3CCOCC3)c(F)c2)C(=O)O1", "note": "[Linezolid]", "growth AUC normalised to DMSO control": "0.918 (inactive)"}
{"smiles": "NC1CCN(c2nc3c(cc2F)c(=O)c(C(=O)O)cn3-c2ccc(F)cc2F)C1", "note": "(stereo unspecified) [Tosufloxacin hydrochloride]", "growth AUC normalised to DMSO control": "0.00524 (active)"}
{"smiles": "CCn1cc(C(=O)O)c(=O)c2cc(F)c(N3CCNCC3)cc21", "note": "[Norfloxacin]", "growth AUC normalised to DMSO control": "0.00734 (active)"}
{"smiles": "CCC1=C(C)CN(C(=O)NCCc2ccc(S(=O)(=O)NC(=O)N[C@H]3CC[C@H](C)CC3)cc2)C1=O", "note": "[Glimepiride]", "growth AUC normalised to DMSO control": "1.03 (inactive)"}
{"smiles": "COc1ccc(C(=O)c2ccccc2O)c(O)c1", "note": "[Dioxybenzone]", "growth AUC normalised to DMSO control": "0.993 (inactive)"}
{"smiles": "C[C@H](O)C(=O)Nc1c(I)c(C(=O)NC(CO)CO)c(I)c(C(=O)NC(CO)CO)c1I", "note": "[Iopamidol]", "growth AUC normalised to DMSO control": "1.01 (inactive)"}
{"smiles": "CCCOc1ccccc1-c1nc2[nH]nnc2c(=O)[nH]1", "note": "[Zaprinast]", "growth AUC normalised to DMSO control": "1 (inactive)"}
{"smiles": "CCCCc1oc2ccccc2c1C(=O)c1cc(I)c(OCCN(CC)CC)c(I)c1", "note": "[Amiodarone hydrochloride]", "growth AUC normalised to DMSO control": "1.04 (inactive)"}
{"smiles": "CC(C(=O)O)c1ccc(-c2ccccc2)c(F)c1", "note": "(stereo unspecified) [Flurbiprofen]", "growth AUC normalised to DMSO control": "0.995 (inactive)"}
{"smiles": "C[C@]12C=CC(=O)C=C1CC[C@@H]1[C@@H]2[C@@H](O)C[C@@]2(C)[C@H]1CC[C@]2(O)C(=O)CO", "note": "[Prednisolone]", "growth AUC normalised to DMSO control": "0.995 (inactive)"}
{"smiles": "CNCCc1ccccn1", "note": "[Betahistine mesylate]", "growth AUC normalised to DMSO control": "1.02 (inactive)"}
{"smiles": "C[C@]12C=CC(=O)C=C1CC[C@@H]1[C@@H]2C(=O)C[C@@]2(C)[C@H]1CC[C@]2(O)C(=O)CO", "note": "[Prednisone]", "growth AUC normalised to DMSO control": "0.994 (inactive)"}
{"smiles": "C[N+](C)(C)CCCCCC[N+](C)(C)C", "note": "[Hexamethonium dibromide dihydrate]", "growth AUC normalised to DMSO control": "0.99 (inactive)"}
{"smiles": "CCCCNC(=O)NS(=O)(=O)c1ccc(C)cc1", "note": "[Tolbutamide]", "growth AUC normalised to DMSO control": "0.996 (inactive)"}
{"smiles": "COc1cc2nc(N3CCN(C(=O)C4CCCO4)CC3)nc(N)c2cc1OC", "note": "(stereo unspecified) [Terazosin hydrochloride]", "growth AUC normalised to DMSO control": "1 (inactive)"}
{"smiles": "CC(=O)N1CCN(c2ccc(OCC3COC(Cn4ccnc4)(c4ccc(Cl)cc4Cl)O3)cc2)CC1", "note": "(stereo unspecified) [Ketoconazole]", "growth AUC normalised to DMSO control": "0.998 (inactive)"}
